Among the data in PubChem BioAssay AID743320 (Broad Institute, 2014) are outcome and activity change, negative = inhibition values, retold here.

Structures are written as SMILES. Measured potencies and affinities stand elsewhere. Activity calls are given as the source filed them.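 Rule for the calls: active = signal drop whose fitted half-maximal potency is at most twice the top valid dose tested; inconclusive = flat curve inhibiting 30 to 70 percent, or a poor fit; inactive = the rest.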

The target in the test is Endoplasmic reticulum aminopeptidase 2 (Homo sapiens) (UniProt Q6P179). In words: ERAP2 aminopeptidase inhibitors, dose response, selectivity assay for selective ERAP1 modulator project, biochemical, fluorescence plate reader, cherry-picked, set 2 (AID 743320). Particulars: recombinant ERAP2, Arg-AMC fluorescence, 1 h; series mostly up to 11 µM.
Sequence of Endoplasmic reticulum aminopeptidase 2 (Homo sapiens) (Q6P179 whole entry, looked up): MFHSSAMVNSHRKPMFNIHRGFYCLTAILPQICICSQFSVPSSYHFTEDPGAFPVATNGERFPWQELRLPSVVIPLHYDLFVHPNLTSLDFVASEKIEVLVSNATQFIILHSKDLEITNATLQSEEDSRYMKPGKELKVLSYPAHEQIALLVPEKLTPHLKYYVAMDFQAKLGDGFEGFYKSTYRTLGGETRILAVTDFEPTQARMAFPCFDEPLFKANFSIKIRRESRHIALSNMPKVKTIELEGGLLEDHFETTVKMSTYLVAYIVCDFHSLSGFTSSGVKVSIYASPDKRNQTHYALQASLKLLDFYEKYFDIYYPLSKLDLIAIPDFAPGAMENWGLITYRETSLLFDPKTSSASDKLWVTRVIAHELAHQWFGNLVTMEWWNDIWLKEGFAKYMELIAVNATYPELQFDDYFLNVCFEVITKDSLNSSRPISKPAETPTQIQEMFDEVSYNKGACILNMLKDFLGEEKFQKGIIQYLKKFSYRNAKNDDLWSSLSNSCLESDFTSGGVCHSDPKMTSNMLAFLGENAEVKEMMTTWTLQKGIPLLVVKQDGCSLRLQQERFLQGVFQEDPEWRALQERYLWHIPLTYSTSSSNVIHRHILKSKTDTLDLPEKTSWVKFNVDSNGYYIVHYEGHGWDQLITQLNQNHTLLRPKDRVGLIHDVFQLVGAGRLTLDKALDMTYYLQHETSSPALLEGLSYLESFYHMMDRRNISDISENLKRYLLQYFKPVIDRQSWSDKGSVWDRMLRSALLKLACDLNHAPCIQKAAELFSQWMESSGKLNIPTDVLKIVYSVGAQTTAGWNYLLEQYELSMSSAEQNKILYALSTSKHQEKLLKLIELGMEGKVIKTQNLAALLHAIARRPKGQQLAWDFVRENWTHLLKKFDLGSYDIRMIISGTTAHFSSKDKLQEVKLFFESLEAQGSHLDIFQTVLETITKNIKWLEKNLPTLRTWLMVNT
`C[C@@H]1CCCCO[C@H](CN(C)Cc2ccc(C(=O)O)cc2)[C@@H](C)CN([C@H](C)CO)C(=O)c2cc(NC(=O)Nc3ccc(C(F)(F)F)cc3)ccc2O1`: the result was inactive. On the same count and under the same terms, the same measure for `CCCCc1cc(=O)oc2cc(O)ccc12`: “inactive”. On the same count and under the same terms, the same measure for `CCCN(C)C[C@@H]1OCCCC[C@@H](C)Oc2ccc(NS(=O)(=O)c3ccc(F)cc3)cc2C(=O)N([C@H](C)CO)C[C@@H]1C`: “inactive”; for `CCCN(C)C[C@@H]1OCCCC[C@@H](C)Oc2ccc(NS(=O)(=O)c3c(C)noc3C)cc2C(=O)N([C@H](C)CO)C[C@@H]1C`: “inactive”. Turning to `Cc1noc(C)c1NC(=O)N(C)C[C@@H]1Oc2c(NC(=O)Nc3ccccc3)cccc2C(=O)N([C@H](C)CO)C[C@@H]1C`, the outcome was inactive. The same measure, in the same setting: the same measure for `CCCN(C)C[C@@H]1OCCCC[C@@H](C)Oc2ccc(NS(=O)(=O)c3cccs3)cc2C(=O)N([C@H](C)CO)C[C@@H]1C`: “inactive”; for `O=C(CSc1cn[nH]n1)Nc1cccc(C(=O)O)c1`: “inactive”. Same read-out and setting: the same measure for `O=C(C[C@@H]1CC[C@@H]2[C@H](COC[C@H](O)CN2C(=O)Nc2cccc(Cl)c2)O1)N1CCCCC1`: “inactive”; for `C[C@@H]1CCCCO[C@H](CN(C)Cc2ccccc2)[C@H](C)CN([C@H](C)CO)C(=O)c2cc(NS(=O)(=O)c3ccccc3)ccc2O1`: “inactive”. Still for that read-out and setting: the same measure for `C[C@@H]1CCCCO[C@@H](CN(C)CC2CC2)[C@@H](C)CN([C@H](C)CO)C(=O)c2cc(NS(=O)(=O)c3cccs3)ccc2O1`: “inactive”. Turning to `C[C@@H]1CN([C@H](C)CO)C(=O)c2cccc(NC(=O)Nc3ccccc3)c2O[C@@H]1CN(C)Cc1ccc(C(=O)O)cc1`, the outcome was inactive. The same measure, in the same setting: under `COc1ccc(NC(=O)Nc2ccc3c(c2)C(=O)N([C@@H](C)CO)C[C@@H](C)[C@H](CN(C)Cc2ccc(C(=O)O)cc2)OCCCC[C@H](C)O3)cc1` stands “inactive”; under `C[C@H](CO)N1C[C@H](C)[C@H](CN(C)Cc2ccc(C(=O)O)cc2)Oc2c(NC(=O)Nc3ccccc3)cccc2C1=O`, “inactive”. Regarding `Cc1noc(C)c1NC(=O)N(C)C[C@@H]1Oc2c(NC(=O)Nc3ccc(F)cc3)cccc2C(=O)N([C@H](C)CO)C[C@@H]1C`, the outcome was inactive.

Take `COc1ccc(CN(C)C[C@@H]2OCCCC[C@@H](C)Oc3ccc(NS(=O)(=O)c4cccs4)cc3C(=O)N([C@@H](C)CO)C[C@H]2C)cc1`: the result was inactive. Regarding `C[C@@H]1CCCCO[C@@H](CN(C)S(C)(=O)=O)[C@@H](C)CN([C@@H](C)CO)C(=O)c2cc(NS(=O)(=O)c3ccc(Cl)cc3)ccc2O1`, the result was inactive. For the molecule `C[C@@H]1CCCCO[C@@H](CN(C)C(=O)CCC(F)(F)F)[C@@H](C)CN([C@@H](C)CO)C(=O)c2cc(NS(=O)(=O)c3ccccc3)ccc2O1`, the activity change, negative = inhibition was 14.4% [at 2.6 µM] (inactive). As for `C[C@H](CO)N1C[C@H](C)[C@H](CN(C)CC2CCCCC2)Oc2c(NC(=O)Nc3ccc(C(F)(F)F)cc3)cccc2C1=O`, the outcome was inactive. Still for that read-out and setting: the same measure for `COc1ccc(S(=O)(=O)Nc2ccc3c(c2)C(=O)N([C@@H](C)CO)C[C@H](C)[C@H](CN(C)C)OCCCC[C@@H](C)O3)cc1`: “inactive”; for `C[C@@H]1CCCCO[C@@H](CN(C)CC2CC2)[C@@H](C)CN([C@H](C)CO)C(=O)c2cc(NS(=O)(=O)c3ccc(Cl)cc3)ccc2O1`: “inactive”; for `COc1cccc(S(=O)(=O)N(C)C[C@@H]2Oc3ncccc3C(=O)N([C@H](C)CO)C[C@@H]2C)c1`: “inactive”. The same measure, in the same setting: under `COc1ccc(CN(C)C[C@@H]2OCCCC[C@H](C)Oc3ccc(NS(=O)(=O)c4cccs4)cc3C(=O)N([C@@H](C)CO)C[C@@H]2C)cc1` stands “inactive”; under `O=C(Nc1ccc(C(F)(F)F)cc1)N1[C@@H]2CNC[C@H]1C2c1ccc(-c2ccncc2)cc1` (some centres undefined), “inactive”; under `C[C@@H]1CCCCO[C@@H](CN(C)C)[C@H](C)CN([C@@H](C)CO)C(=O)c2cc(NC(=O)Nc3ccc(C(F)(F)F)cc3)ccc2O1`, “inactive”. The same measure, in the same setting: under `C[C@@H]1CN([C@H](C)CO)C(=O)c2cc(NC(=O)Nc3ccc(F)cc3)ccc2O[C@H]1CN(C)Cc1ccc(C(=O)O)cc1` stands “inactive”; under `C[C@@H]1CCCCO[C@@H](CN(C)Cc2ccccc2)[C@@H](C)CN([C@H](C)CO)C(=O)c2cc(NS(=O)(=O)c3cccs3)ccc2O1`, “inactive”. Turning to `CCCN(C)C[C@@H]1OCCCC[C@@H](C)Oc2ccc(NS(=O)(=O)c3ccc(C)cc3)cc2C(=O)N([C@H](C)CO)C[C@@H]1C`, the outcome was inactive. Regarding `C[C@@H]1CCCCO[C@@H](CN(C)C(=O)CCC(F)(F)F)[C@@H](C)CN([C@@H](C)CO)C(=O)c2cc(NS(=O)(=O)c3ccc(Cl)cc3)ccc2O1`, the outcome was inactive. The same measure, in the same setting: the same measure for `C[C@@H]1CCCCO[C@@H](CN(C)Cc2ccc(C(=O)O)cc2)[C@H](C)CN([C@@H](C)CO)C(=O)c2cc(NS(=O)(=O)c3ccc(Cl)cc3)ccc2O1`: “inactive”.
